Laboratory results reported in PubChem BioAssay (NCI).
“And” between values parts separate entries of the source, which are not always exact repeats. Equal values may be shown once. This is part of a sample that, as a whole, favours compounds with a hit. Of some 83,000 tested, about 20% had one in any assay.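 Testing used 96-well plates and a 48-hour single-concentration exposure. Example: -40 means 40% of the starting cells died.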 The source made the active and inactive calls. Rule for the calls: active = growth percent below 10; inactive = the rest.

These compounds were tested on HL-60(TB) leukemia (assay: NCI-60 one-dose screen, 48 h (100 = growth as untreated, 0 = no growth, -100 = all killed)). Settings: 10 µM unless noted.

SMILES	growth
CNC(=O)c1ccccc1Nc1nc(Nc2ccc3c(c2OC)CCC[C@H](N2CCN(CCO)CC2)C3)ncc1Cl	-45.7% (active)
O=C(Nc1nc2ccccc2[nH]1)C(=O)Nc1nc2ccccc2[nH]1	99.7% (inactive)
CC[C@@H](C[C@H](CCO)c1ccccc1)c1cc2ccccc2o1	92.5% (inactive)
CN(CCc1ccccn1)c1ccccc1	34.4% (inactive)
CCOC(=O)c1c[nH]c2cc(OCC3CC3)c(OCC3CC3)cc2c1=O	104% (inactive)
Cn1c(=O)c2[nH]c(CCCCCCCCc3nc4ccccc4[nH]3)nc2n(C)c1=O	59.4% (inactive) and 71.2% (inactive)
Cc1nnc(NC(=O)c2nc(S(=O)(=O)Cc3ccc(F)cc3)ncc2Cl)s1	-30.5% (active)
CC(=O)OCC(=O)[C@@]1(O)[C@H](C)C[C@H]2[C@@H]3C=C(C)C4=Cc5c(cnn5-c5ccc(F)cc5)C[C@]4(C)[C@H]3[C@@H](O)C[C@@]21C	16.3% (inactive)
C#CCN(C)Cc1ccccc1	101% (inactive) and 96.4% (inactive)
O=C1c2ccc3c4ccc5c6c(ccc(c7ccc(c2c37)C(=O)N1CCC[P+](c1ccccc1)(c1ccccc1)c1ccccc1)c64)C(=O)N(CCC[P+](c1ccccc1)(c1ccccc1)c1ccccc1)C5=O	54.6% (inactive)
c1ccc(-c2nnn(-c3ccccc3)n2)cc1	88.9% (inactive)
O=C(Nc1ccc(Cl)cc1)Nc1ccccc1CNc1nc(Nc2ccc(OCCN3CCCC3)cc2)ncc1Cl	-45.1% (active)
N#CCN1C(=O)C2C3=C(CCCC3)SC2N=C1CN1CCCC1 (stereo not given)	66.3% (inactive)
COc1ccc2[nH]c(O)c(C(=Nc3ccc(N(C)C(=O)CN4CCN(C)CC4)cc3)c3ccccc3)c2c1	-14.9% (active)
C=C(C(N)=O)C(N)C(=O)O (stereo not given)	104% (inactive)
COc1ccc(/C(=C/c2cc(OC)c(OC)cc2[N+](=O)[O-])C(=O)O)cc1	98.5% (inactive)
COc1ccc(-n2ncn(CCCCCCn3cnn(-c4ccc(OC)cc4)c3=O)c2=O)cc1	86.7% (inactive)
COc1ccc2nc(-c3ccc(Cl)cc3)cc(-c3nnc(SCC(=O)Nc4ccc(/C(C)=N\O)cc4)o3)c2c1	61.9% (inactive)
CCNC(=S)NN	100% (inactive)
COC(=O)[C@]12CC[C@@H](C)[C@H](C)[C@@H]1C1=CC[C@@H]3[C@@]4(C)C/C(=N\O)[C@H](O)[C@@]5(C)COC(=C45)C[C@@]3(C)[C@]1(C)CC2	-59.8% (active)

SMILES	growth
COc1cc2oc(-c3cccc(NC(=O)c4ccccc4)c3)cc(=O)c2c(OC)c1OC	60.5% (inactive)
O=[N+]([O-])c1ccc(Oc2ccccc2)cc1	96.8% (inactive) and 79.2% (inactive)
ON1CCCC1	82.3% (inactive)
NC(=S)Cc1ccccc1	99.1% (inactive)
COc1cc(C2CC(=O)c3c(C)nn(-c4nc5ccccc5[nH]4)c3C2)cc(OC)c1OC (stereo not given)	132% (inactive)
O=C(CCN1C(=O)/C(=C/c2ccc(O)cc2)SC1=S)Nc1ccccc1	61.2% (inactive)
COc1ccc(C2=C(c3cc(OC)c(OC)c(OC)c3)C(=O)CC2)cc1	11.1% (inactive)
O=C(NNc1ccccc1)OCc1ccccc1	5.98% (active)
CC(C(=O)O)n1cc(C#N)c(=O)[nH]c1=O (stereo not given)	104% (inactive) and 90.4% (inactive)
O=S(=O)(NCCCNc1nccc(-c2c(-c3ccc(F)c(O)c3)nc3occn23)n1)c1ccc(Cl)cc1	94.2% (inactive)
CC(NNC(=S)N1CCCCCC1)c1ccc2ccccc2n1 (stereo not given)	28.8% (inactive)
Cc1cccc([N+](=O)[O-])c1Cl	115% (inactive)
Cc1[nH]c(=O)[nH]c(=O)c1CCSSCCc1c(C)[nH]c(=O)[nH]c1=O	99.5% (inactive)
CC(Oc1ccc(C(=O)NS(=O)(=O)C(C)(C)C)cc1C(F)(F)F)c1ccc(Oc2ccccc2)cn1 (stereo not given)	72.2% (inactive)
CCCCCCC1N=C(N)N=C(N)N1c1cccc(Cl)c1 (stereo not given)	44.3% (inactive)
Cc1c(-c2noc(-c3ccc([N+](=O)[O-])cc3)n2)no[n+]1[O-]	102% (inactive)
O=S(=O)(Nc1ccc(Cl)cc1)c1ccc(-c2cnc(C3CC3)o2)cc1	-36.7% (active)
Nc1c(O)c(S(=O)(=O)O)c(O)c2c1C(=O)c1ccccc1C2=O	-8.61% (active)
CCO/C=N/C1=C(C#N)C(c2ccc(OC)cc2)c2sc3c(F)cccc3c2O1 (stereo not given)	-9.87% (active)
COc1nccc2cc3c(=O)n4c(cc5ccccc54)c(=O)n3c12	93.5% (inactive)
